Experimental data taken from PubChem BioAssay (NCI).
This is part of a sample that, as a whole, favours compounds with a hit. Of some 79,000 tested, about 15% had one in any assay. A number with no mark means an inactive call. Active and inactive are the calls of the source. Rule as the data show it: active = growth inhibition above about 70%; inactive = the rest.

Columns and labels:
[1] = NCI Yeast Anticancer Drug Screen. Data for the rad50 strain (AID 155);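 also: 0% = growth of vehicle-only cultures of the same strain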; details: S. cerevisiae rad50 strain growth inhibition; at 50.0 µM; stronger effect = higher value
In short: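 DNA repair mutant yeast, compound exposure, growth read-out; inhibition is taken relative to vehicle.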

[2] = NCI Yeast Anticancer Drug Screen. Data for the mec2-1 strain (AID 157); details: S. cerevisiae mec2-1 strain, at 50.0 µM, stronger effect = higher value
In short: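 Strain: mec2-1 (DNA repair/cell cycle alteration). Compound exposure, then growth measured; inhibition expressed relative to vehicle.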

[3] = NCI Yeast Anticancer Drug Screen. Data for the sgs1 mgt1 strain (AID 161);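 also: 0% = growth of cultures given vehicle only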; details: S. cerevisiae sgs1 mgt1 strain, at 50.0 µM, stronger effect = higher value
In short: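 Mutant yeast exposed to compound; growth scored against vehicle-only wells.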

[4] = NCI Yeast Anticancer Drug Screen. Data for the cln2 rad14 strain (AID 165);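 also: 0% = growth equal to vehicle treated cultures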; details: S. cerevisiae cln2 rad14 strain, at 50.0 µM, stronger effect = higher value
In short: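 Compounds are applied to the cln2 rad14 yeast strain, and growth is then compared with that of vehicle-treated cultures to give inhibition.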

[5] = NCI Yeast Anticancer Drug Screen. Data for the bub3 strain (AID 167); details: S. cerevisiae bub3 mutant strain, at 50.0 µM, stronger effect = higher value
In short: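 In this screen, a yeast mutant lacking normal mitotic checkpoint function is challenged with compound. Relative growth versus vehicle gives the inhibition value.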

[6] = NCI Yeast Anticancer Drug Screen. Data for the mlh1 rad18 strain (AID 175); details: S. cerevisiae mlh1 rad18 strain growth inhibition; at 50.0 µM; stronger effect = higher value
In short: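 Read-out is yeast growth inhibition, calculated against vehicle-only controls. The compound was applied to a strain engineered with DNA damage repair alterations.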

| SMILES | growth inhibition [1] | growth inhibition [2] | growth inhibition [3] | growth inhibition [4] | growth inhibition [5] | growth inhibition [6] |
| --- | --- | --- | --- | --- | --- | --- |
| NC(CSSCC(N)=NC1CCCCC1)=NC1CCCCC1 | 6.5% | 3.4% | 13% | 7.35% | -1.45% | 20% |
| O=[N+]([O-])c1ccc(S(=O)(=O)Nc2ccccc2-c2ccccc2)cc1 | 99% (active) | 99% (active) | 99.3% (active) | 98.2% (active) | 98.8% (active) | 98.7% (active) |
| COC(=O)CCN1CCN(CCO)CC1C (stereo unspecified) | -36.9% | -39.8% | -26.6% | -9.75% | -2% | -32.5% |
| Cc1cccc(NC(=O)Nc2cccc(Cl)c2Cl)n1 | 15.9% | 13.7% | 13.6% | 15.1% | 23.9% | 18.6% |
| COC(=O)c1cc(OC)c(O)c(OC)c1 | -1.3% | -0.4% | 16.6% | -12.3% | 4.05% | -19.9% |
| Cc1ccc(S(=O)(=O)OCC2CCC(COS(=O)(=O)c3ccc(C)cc3)O2)cc1 (stereo unspecified) | -4.9% | -14.4% | -4.85% | 10.7% | -0.35% | -6.9% |
| CN1CCCn2c(nc3ccccc3c2=O)C1 | -1.4% | -4.65% | -5.55% | 14.5% | -0.5% | -4.35% |
| N#Cc1nc[nH]c1C(N)=O | -2.4% | 0.25% | -14.2% | 11.8% | 11% | 6.25% |
| CC(=O)N1C(=O)C2(Nc3cccnc3N2)c2ccccc21 (stereo unspecified) | -4.85% | 16.4% | -1.8% | -1.35% | -0.95% | -16.1% |
| CCOC(=O)NC(CC)c1ccc2oc3ccccc3c2c1 (stereo unspecified) | -10.5% | 1.9% | 20.4% | -4.15% | 32% | -15.3% |
| CCc1ccccc1NOC | 7.65% | -1.9% | -1.05% | -7.15% | 8.45% | 9.65% |
| CC1(C)C2CCC1C(=O)C(C=O)C2 (stereo unspecified) | -10.3% | 16.1% | -22.1% | 32.5% | -40.2% | -41.8% |
| CCc1ccccc1O | 6.1% | -7.6% | 3.3% | -25% | -11.7% | 1.4% |
| Nc1n[nH]c(CCCCc2nc(N)n[nH]2)n1 | -23.2% | -24.4% | -2.55% | -39.8% | -4.25% | -1.9% |
| CN(C)c1ccc(/C=N/NC(=O)c2ccccc2NC(=O)c2ccccc2)cc1 | -1.65% | -20.3% | -11.6% | -19.8% | 14.9% | 3.4% |
| O=C(Oc1ccc(Cl)cc1)c1ccccc1 | 25.3% | -2.1% | -1.65% | 2.25% | -7.75% | -25.6% |
| Cc1cc2nc(Cl)n(C3OC(CO)C(O)C3O)c2cc1C (stereo unspecified) | 16.6% | -7.15% | 0.15% | 4.8% | -1% | 12.8% |
| CC(C)(C)OC(=O)N1CCCC1C(=O)NC(c1ccccc1)c1ccccc1 (stereo unspecified) | -35.1% | -56.5% | -37.5% | -18.9% | -13.4% | -40.1% |
| Cc1cc2c(cc1C)C(O)CCC(=O)N2 (stereo unspecified) | 5.55% | 3.7% | 11.7% | 6.85% | 16% | -0.05% |
| CC(C)CN1CC(C)C(=O)NC1=O (stereo unspecified) | 1.4% | -3.4% | -2.45% | 3.85% | 1% | 5.4% |
| O=c1cc(O)cc2n1CCC2 | 5.15% | 4.6% | -11.4% | 16.4% | -14.8% | 0.35% |
